What all share (format): functional
In assay [1] the target is Solute carrier family 2, facilitated glucose transporter member 1 (Homo sapiens) (UniProt P11166). The assay is described as follows: ST_JUDE_LEISH: Cytotoxicity at 2uM final concentration against transgenic Leishmania Mexicana promastigotes LmGLUT1 that are glucose transport deficient and complemented with the human glucose transporter GLUT1. Activity is measured by DNA content using SYBR green in vitro.

Assay [2] addresses Hexose transporter 1 (Plasmodium falciparum) (UniProt O97467). Put plainly: ST_JUDE_LEISH: Cytotoxicity at 2uM final concentration against transgenic Leishmania Mexicana promastigotes LmPfHT that are glucose transport deficient and complemented with the Plasmodium falciparum hexose transporter. Activity is measured by DNA content using SYBR green in vitro.
Assay [3] concerns the target Glucose transporter (Leishmania mexicana) (UniProt O61059). The assay is described as follows: ST_JUDE_LEISH: Cytotoxicity at 2uM final concentration against transgenic Leishmania Mexicana promastigotes LmGT2 that are glucose transport deficient and complemented with the L. Mexicana glucose transporter 2. Activity is measured by DNA content using SYBR green in vitro.

This note sets out measurements from ChEMBL document CHEMBL3433997, “St. Jude Leishmania screening dataset” (2016).

Structures are written as SMILES.

Solute carrier family 2, facilitated glucose transporter member 1 (Homo sapiens), sequence (P11166 whole entry): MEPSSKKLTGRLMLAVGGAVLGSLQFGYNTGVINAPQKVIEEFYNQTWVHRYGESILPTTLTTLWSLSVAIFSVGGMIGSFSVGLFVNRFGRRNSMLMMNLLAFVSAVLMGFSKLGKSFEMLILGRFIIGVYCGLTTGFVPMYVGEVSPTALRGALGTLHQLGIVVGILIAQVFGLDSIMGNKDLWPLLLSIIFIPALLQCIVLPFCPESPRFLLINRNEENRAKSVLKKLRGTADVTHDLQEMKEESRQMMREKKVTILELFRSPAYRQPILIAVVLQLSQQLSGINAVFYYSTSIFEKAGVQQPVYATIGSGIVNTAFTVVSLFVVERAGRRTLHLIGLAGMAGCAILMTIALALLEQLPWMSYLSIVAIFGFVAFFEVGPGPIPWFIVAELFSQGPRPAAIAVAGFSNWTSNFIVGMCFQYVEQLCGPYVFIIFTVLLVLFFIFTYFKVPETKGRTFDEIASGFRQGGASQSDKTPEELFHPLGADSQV

The term inhibition denotes the change of the read-out against control, counted positive when it falls. For the molecule `Nc1cc2c(C3CCN(CC4CCN(C(=O)/C=C/c5ccc(Cl)c(Cl)c5)CC4)CC3)c[nH]c2cn1`, the values for the inhibition in assay [1], in assay [2] and in assay [3] were 1.83%, 0.67% and -0.09%, respectively.
Taken in the same sequence, the figures for `COC(=O)c1cccc(CNCc2cccc(-c3cccc(-c4nc5ccccc5[nH]4)c3)c2)c1` were 1.94%, 3.05% and 2.93%.
Taken in the same sequence, the figures for `O=S(=O)(Nc1cc2c(cc1O)CCNCC2)c1ccc(-c2ccc(Cl)cc2)cc1` were 3.27%, -0.71% and 2.34%.
On to `Cc1nc(-c2ccc(C(F)(F)F)cn2)sc1C(=O)N1CCc2cc3nccc(N4CCN5CCC[C@H]5C4)c3cc21`, for which the figures for the inhibition in assay [1], in assay [2] and in assay [3] were 7.49%, 5.35% and 0.8%, respectively.
Taken in the same sequence, the figures for `COc1ccc(C=NN=c2cc(C)[nH]c3ccccc23)c(OC)c1` were 54.4%, 66% and 55.3%.
The like results for `CC(C)c1cc2c(ccc3nc(N)nc(N)c32)[nH]1` were, in that order, 9.81%, 31% and 8.49%.
As for `CCCc1ccccc1OCC(O)CN(C1CCCC1)C1CCCC1` (configuration not stated), the inhibition in assay [1] was 6.36%; in assay [2], 6.68%; in assay [3] it was 5.96%.
Take `Cc1cc(Nc2ccc(C)c(Cl)c2)n2nc(C(F)(F)F)nc2n1`: the inhibition came out at 6.65% in assay [1], 2.47% in assay [2] and 1.18% in assay [3].
On to `N#Cc1ccc(CN2CCCN(Cc3cccc(NC(=O)c4cc5ccccc5s4)c3)CC2)cc1`, for which the inhibition in assay [1] was -0.46%; in assay [2], -0.58%; in assay [3], -1.54%.
The like results for `O=C(Nc1ccon1)c1cc(-c2cccnc2)nc2ccc(Cl)cc12` were, in that order, 5.01%, 3.36% and 3.02%.
The like results for `COc1cc(CNCCCNc2nc3ncccc3[nH]2)c2[nH]cc(Br)c2c1` were, in that order, 23.9%, 43.1% and 21.6%.
Taken in the same sequence, the figures for `CCc1c(C(=O)NC2CCC(N3CCC(c4ccccc4C)CC3)CC2)[nH]c2ccc(OC)cc12` (configuration not stated) were 0.2%, -0.58% and -0.08%.
For `NS(=O)(=O)c1ccc(CNc2ccc3ncc(-c4ccc(Cl)cc4)n3n2)cc1`, the inhibition in assay [1] was -0.09%; in assay [2], 0.08%; in assay [3], -0.35%.
On to `COCCN1CCC(N(Cc2ccc(-c3ccc(C(F)(F)F)cc3)cc2)C(=O)Cn2c(CCc3cccc(F)c3F)cc(=O)c3c2CCC3)CC1`, for which the values for the inhibition in assay [1], in assay [2] and in assay [3] were -2.35%, -0.63% and -2.32%, respectively.
The like results for `COc1ccc(CN2CCCN(Cc3cccc(NC(=O)c4ccc(Cl)c(Cl)c4)c3)CC2)cc1` were, in that order, 2.61%, 4.62% and 0.01%.
The like results for `Nc1ncc(-c2ccc(Cl)c(Cl)c2)c(N)n1` were, in that order, 0.86%, 1.64% and 0.31%.
The like results for `CCCCN1CC[C@@H](CCC(O)c2cc(OCCC)nc3ccc(OC)cc23)[C@@H](CC)C1` (some centres not stated) were, in that order, -0.6%, -1.53% and -1.52%.
`CCc1c[nH]c2c(N3CCCC3=O)cc(C(=O)N[C@@H](Cc3ccccc3)[C@H](O)CNC(C)(C)c3cccc(OC)c3)cc12`: the inhibition in assay [1] is -0.15%; in assay [2] it was 1.3%; in assay [3], 1.9%.
The like results for `CCN(CCCN1CCCCC1)c1cc(C)nc(Nc2cc(F)cc(F)c2)n1` were, in that order, 5.16%, 4.98% and 4.62%.
`OC(CNCc1ccccc1OCc1ccccc1)c1cccc(Br)c1` (configuration not stated): the inhibition worked out at 4.31% in assay [1], 4.13% in assay [2] and 2.24% in assay [3].
The like results for `Nc1nc(N)c2c(ccc3c2ccn3Cc2cccc(F)c2)n1` were, in that order, 102%, 104% and 99.8%.
The like results for `Cc1cc2cc(-c3ccc(CN)cc3)ccc2nc1N` were, in that order, -1.44%, 1.71% and -3.5%.
`COc1ccccc1NC(=O)OC(COc1ccc(N)cc1)CN1CC=C(c2ccccc2)CC1` (configuration not stated): the inhibition was 0.46% in assay [1], 0.25% in assay [2] and 0.98% in assay [3].
Regarding `O=C1C2C3SC(c4c3ccc3ccccc43)C2C(=O)N1c1ccccc1` (configuration not stated), the results for the inhibition in assay [1], in assay [2] and in assay [3] were -0.44%, 0.31% and -1.01%, respectively.
The like results for `c1cc(CNCCc2ccncc2)cc(-c2ccc(-c3nc4ccccc4[nH]3)cc2)c1` were, in that order, 1.46%, 2.38% and 0.79%.
Taken in the same sequence, the figures for `COc1ccc(Nc2nc(N/N=C/c3ccc(O)cc3)nc(Nc3ccc([N+](=O)[O-])cc3)n2)cc1` were 1.19%, 2.44% and 0.87%.
`CC(C)(C)c1ccccc1OC(=O)c1ccccc1`: the inhibition in assay [1] was -1.66%; in assay [2], -1.47%; in assay [3], -0.79%.
As for `COCCCn1c(=N)c(C(=O)NCCc2ccc(OC)cc2)cc2c(=O)n3cccc(C)c3nc21`, the inhibition in assay [1] was 4.69%; in assay [2], 5.42%; in assay [3] it was 8.16%.
Turning to `CC1CCCCC1N(C)C1CCN(CCCNC(=O)C=Cc2ccccc2Cl)CC1` (configuration not stated), the inhibition in assay [1] was -0.22%; in assay [2], -0.24%; in assay [3] it was -0.58%.
Turning to `CC(C)[C@H]1CC[C@H](C)C[C@@H]1OC(=O)N[C@@H](Cc1ccc(O)cc1)C(=O)NC1CCN(Cc2ccc(OCCCN(C)C)cc2)C1` (some centres not stated), the results for the inhibition in assay [1], in assay [2] and in assay [3] were 5.09%, 3.96% and 3.06%, respectively.
The like results for `N=C(N)Nc1ccc(CCc2ccc(NC(=N)N)cc2)cc1` were, in that order, 4.14%, 4.16% and 2.91%.
Taken in the same sequence, the figures for `CCCc1cc(=O)oc2cc(OC)c(C(=O)CC(C)C)c(OC)c12` were 0.58%, 3.76% and 6.92%.
`CS(=O)(=O)CCNCc1cccc(-c2ccc3c(Nc4cc(O)c(Cl)cc4F)ccnc3c2)c1`: the inhibition in assay [1] was determined as 6.47%; in assay [2], 4.71%; in assay [3], 2.65%.
Taken in the same sequence, the figures for `Oc1ccc(-c2ccccc2)cc1CNC1CCCCC1` were 2.86%, 0.92% and 2.38%.
